From paper PMC10943123 come the findings set out here.

In test [1] the target is Splicing factor 3A subunit 2 (UniProt Q15428). As to the kind of experiment: cross-link between two proteins; cross-linking mass spectrometry.
Test [2] has as its target Pre-mRNA-processing-splicing factor 8 (UniProt Q6P2Q9). The test is described as above.
Test [3] has as its target Nuclear cap-binding protein subunit 1 (UniProt Q09161). Put plainly: cross-linking mass spectrometry.
Test [4] addresses Zinc finger CCCH domain-containing protein 18 (UniProt Q86VM9). As to the kind of experiment: cross-link between two proteins; cross-linking mass spectrometry.
Test [5] deals with Cell division cycle 5-like protein (UniProt Q99459). As to the kind of experiment: cross-link between two proteins; cross-linking mass spectrometry; other.
For test [6] the target is unchanged. Put plainly: cross-link between two proteins; cross-linking mass spectrometry.
Test [7] concerns the target U6 snRNA-associated Sm-like protein LSm4 (UniProt Q9Y4Z0). Described as above.
In test [8] the target is U6 snRNA-associated Sm-like protein LSm6 (UniProt P62312). The test is described as above.
Test [9] concerns the target WD repeat-containing protein 70 (UniProt Q9NW82). Described as above.
Test [10] has as its target WW domain-binding protein 4 (UniProt O75554). The test is described as above.
Test [11] concerns the target Small nuclear ribonucleoprotein-associated proteins B and B' (UniProt P14678). The description is as above.

Chain of Cell division cycle 5-like protein (Q99459 whole entry): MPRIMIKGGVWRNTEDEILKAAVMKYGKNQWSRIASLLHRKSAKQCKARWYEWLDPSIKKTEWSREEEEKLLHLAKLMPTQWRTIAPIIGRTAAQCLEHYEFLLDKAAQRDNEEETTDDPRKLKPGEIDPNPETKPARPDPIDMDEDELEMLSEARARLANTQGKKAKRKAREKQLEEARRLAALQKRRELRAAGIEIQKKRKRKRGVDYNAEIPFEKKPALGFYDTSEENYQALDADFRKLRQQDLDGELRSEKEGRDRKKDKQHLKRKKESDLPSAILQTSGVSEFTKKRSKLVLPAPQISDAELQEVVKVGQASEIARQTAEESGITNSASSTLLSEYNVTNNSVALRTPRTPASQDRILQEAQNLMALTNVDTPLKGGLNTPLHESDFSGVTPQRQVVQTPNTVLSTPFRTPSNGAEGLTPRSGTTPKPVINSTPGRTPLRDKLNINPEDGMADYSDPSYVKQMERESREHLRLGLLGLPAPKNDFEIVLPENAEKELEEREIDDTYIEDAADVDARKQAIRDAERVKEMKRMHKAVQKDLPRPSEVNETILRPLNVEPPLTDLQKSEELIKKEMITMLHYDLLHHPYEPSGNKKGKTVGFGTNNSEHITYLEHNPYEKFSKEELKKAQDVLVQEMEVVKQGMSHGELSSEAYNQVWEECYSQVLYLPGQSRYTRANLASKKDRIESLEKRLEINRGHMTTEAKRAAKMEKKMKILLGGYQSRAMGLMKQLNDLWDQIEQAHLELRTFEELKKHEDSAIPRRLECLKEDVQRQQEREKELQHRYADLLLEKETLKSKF
Chain of Peptidyl-prolyl cis-trans isomerase H, O43447 (O43447 whole entry): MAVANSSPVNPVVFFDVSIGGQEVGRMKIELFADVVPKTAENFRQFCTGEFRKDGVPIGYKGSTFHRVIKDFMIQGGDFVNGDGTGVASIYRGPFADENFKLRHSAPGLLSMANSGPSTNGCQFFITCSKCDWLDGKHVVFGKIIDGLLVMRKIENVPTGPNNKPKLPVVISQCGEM
Chain of WW domain-binding protein 4 (O75554 whole entry, the tested form may be a part): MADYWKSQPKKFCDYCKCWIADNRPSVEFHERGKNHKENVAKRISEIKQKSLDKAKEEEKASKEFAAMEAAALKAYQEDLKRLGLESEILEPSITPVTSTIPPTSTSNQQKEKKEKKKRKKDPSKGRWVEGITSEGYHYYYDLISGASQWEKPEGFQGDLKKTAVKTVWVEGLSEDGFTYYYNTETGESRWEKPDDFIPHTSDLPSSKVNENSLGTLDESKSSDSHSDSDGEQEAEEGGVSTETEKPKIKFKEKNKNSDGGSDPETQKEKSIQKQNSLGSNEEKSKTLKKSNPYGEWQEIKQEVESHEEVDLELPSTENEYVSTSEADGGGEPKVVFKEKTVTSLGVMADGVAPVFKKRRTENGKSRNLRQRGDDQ
Chain of Splicing factor 3A subunit 2 (Q15428 whole entry): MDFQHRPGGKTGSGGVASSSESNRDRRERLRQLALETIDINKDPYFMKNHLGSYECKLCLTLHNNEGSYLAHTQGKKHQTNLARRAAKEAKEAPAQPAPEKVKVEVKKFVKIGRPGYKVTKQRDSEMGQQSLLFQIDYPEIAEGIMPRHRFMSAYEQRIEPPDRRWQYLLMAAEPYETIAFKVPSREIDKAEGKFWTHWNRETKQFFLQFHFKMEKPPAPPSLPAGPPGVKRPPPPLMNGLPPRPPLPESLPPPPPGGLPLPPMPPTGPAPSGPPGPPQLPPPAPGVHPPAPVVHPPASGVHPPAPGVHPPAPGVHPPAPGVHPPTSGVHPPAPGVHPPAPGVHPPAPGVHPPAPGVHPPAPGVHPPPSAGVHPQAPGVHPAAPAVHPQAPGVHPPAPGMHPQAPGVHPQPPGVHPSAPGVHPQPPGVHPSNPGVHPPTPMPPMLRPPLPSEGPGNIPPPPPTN
Chain of WD repeat-containing protein 70 (Q9NW82 whole entry, the tested form may be a part): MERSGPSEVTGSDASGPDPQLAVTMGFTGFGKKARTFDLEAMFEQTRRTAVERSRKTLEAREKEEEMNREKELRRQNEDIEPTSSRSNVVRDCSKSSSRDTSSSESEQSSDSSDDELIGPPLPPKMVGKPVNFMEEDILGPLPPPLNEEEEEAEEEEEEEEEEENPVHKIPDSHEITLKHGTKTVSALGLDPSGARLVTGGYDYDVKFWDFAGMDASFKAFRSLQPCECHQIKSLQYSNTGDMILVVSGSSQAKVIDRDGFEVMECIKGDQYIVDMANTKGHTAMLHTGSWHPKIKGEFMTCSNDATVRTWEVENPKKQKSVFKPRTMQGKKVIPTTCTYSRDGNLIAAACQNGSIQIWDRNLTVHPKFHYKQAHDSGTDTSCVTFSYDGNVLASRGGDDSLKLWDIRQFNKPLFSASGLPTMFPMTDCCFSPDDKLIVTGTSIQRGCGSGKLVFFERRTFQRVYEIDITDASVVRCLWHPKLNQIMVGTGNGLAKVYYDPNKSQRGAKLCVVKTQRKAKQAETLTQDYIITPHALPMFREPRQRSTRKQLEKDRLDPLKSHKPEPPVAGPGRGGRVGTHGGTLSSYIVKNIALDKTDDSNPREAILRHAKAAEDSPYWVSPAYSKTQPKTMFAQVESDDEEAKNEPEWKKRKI
Chain of Zinc finger CCCH domain-containing protein 18 (Q86VM9 whole entry, the tested form may be a part): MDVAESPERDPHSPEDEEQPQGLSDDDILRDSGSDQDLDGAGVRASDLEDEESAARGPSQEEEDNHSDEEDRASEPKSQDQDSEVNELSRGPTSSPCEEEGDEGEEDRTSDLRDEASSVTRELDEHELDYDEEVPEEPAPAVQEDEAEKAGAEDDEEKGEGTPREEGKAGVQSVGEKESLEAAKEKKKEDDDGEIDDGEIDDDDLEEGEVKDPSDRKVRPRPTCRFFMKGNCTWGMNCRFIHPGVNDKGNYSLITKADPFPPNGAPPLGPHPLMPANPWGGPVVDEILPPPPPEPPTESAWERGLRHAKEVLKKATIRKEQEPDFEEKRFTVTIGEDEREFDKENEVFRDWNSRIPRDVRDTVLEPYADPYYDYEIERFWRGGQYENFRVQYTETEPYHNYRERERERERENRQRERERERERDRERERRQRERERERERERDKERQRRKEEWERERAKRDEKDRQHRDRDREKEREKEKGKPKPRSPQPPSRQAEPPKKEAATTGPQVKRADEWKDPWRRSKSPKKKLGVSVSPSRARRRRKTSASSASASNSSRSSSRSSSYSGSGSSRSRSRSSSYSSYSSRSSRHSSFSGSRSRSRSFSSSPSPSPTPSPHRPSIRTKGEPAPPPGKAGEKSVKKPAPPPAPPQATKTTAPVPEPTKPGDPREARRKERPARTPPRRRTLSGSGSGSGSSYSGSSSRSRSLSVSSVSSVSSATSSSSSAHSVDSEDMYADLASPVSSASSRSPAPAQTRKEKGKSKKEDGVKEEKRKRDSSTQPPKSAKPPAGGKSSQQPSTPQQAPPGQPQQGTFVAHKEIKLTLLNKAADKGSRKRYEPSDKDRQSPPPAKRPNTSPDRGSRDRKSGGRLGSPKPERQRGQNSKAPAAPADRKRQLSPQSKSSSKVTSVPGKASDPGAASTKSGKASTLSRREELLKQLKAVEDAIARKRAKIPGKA
Chain of Nuclear cap-binding protein subunit 1 (Q09161 whole entry, the tested form may be a part): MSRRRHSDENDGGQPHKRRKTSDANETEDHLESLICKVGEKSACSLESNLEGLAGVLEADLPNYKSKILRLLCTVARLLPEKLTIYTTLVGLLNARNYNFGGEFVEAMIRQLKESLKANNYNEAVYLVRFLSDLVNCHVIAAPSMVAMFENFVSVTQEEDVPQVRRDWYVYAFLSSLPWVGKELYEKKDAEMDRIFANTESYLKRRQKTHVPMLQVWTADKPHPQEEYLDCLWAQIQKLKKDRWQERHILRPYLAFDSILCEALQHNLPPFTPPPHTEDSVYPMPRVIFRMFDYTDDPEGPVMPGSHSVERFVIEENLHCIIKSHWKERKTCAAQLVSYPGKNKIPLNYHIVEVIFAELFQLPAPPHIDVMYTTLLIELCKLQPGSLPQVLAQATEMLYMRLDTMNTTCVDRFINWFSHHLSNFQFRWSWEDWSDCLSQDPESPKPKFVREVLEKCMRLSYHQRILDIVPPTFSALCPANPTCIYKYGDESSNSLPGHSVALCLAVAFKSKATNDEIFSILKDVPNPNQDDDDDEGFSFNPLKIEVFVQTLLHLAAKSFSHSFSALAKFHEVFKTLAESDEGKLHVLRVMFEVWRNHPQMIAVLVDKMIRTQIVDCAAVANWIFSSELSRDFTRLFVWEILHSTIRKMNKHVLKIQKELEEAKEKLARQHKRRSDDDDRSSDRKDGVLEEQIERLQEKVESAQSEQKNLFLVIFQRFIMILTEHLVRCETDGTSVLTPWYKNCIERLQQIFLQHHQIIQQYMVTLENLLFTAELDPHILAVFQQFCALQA
Chain of U6 snRNA-associated Sm-like protein LSm4 (Q9Y4Z0 whole entry): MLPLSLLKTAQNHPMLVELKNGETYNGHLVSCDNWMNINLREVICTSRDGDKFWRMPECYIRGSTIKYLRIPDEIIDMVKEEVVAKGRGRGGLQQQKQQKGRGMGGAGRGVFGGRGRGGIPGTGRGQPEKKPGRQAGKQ
Chain of U6 snRNA-associated Sm-like protein LSm6 (P62312 whole entry): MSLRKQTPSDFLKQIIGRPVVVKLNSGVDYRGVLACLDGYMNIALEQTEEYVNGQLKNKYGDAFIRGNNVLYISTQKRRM

For the substance Splicing factor 3B subunit 4, Q15427, the “listed as a hit” value in test [1] is “yes”.
Take Thioredoxin-like protein 4A, P83876: the “listed as a hit” value in test [2] is given as “yes”.
As to “Nuclear cap-binding protein subunit 2, P52298”, the “listed as a hit” value in test [3] is on record as “yes”.
Take “Nuclear cap-binding protein subunit 1, Q09161”: the “listed as a hit” value in [4] is reported as “yes”.
With “U5 small nuclear ribonucleoprotein 200 kDa helicase, O75643”, the “listed as a hit” value in test [5] was “yes”.
Regarding “U5 small nuclear ribonucleoprotein 40 kDa protein, Q96DI7”, in test [6], the “listed as a hit” value is recorded as “yes”.
On to “U6 snRNA-associated Sm-like protein LSm7, Q9UK45”, for which the “listed as a hit” value in test [7] is reported as “yes”.
Take “U4/U6 small nuclear ribonucleoprotein Prp3, O43395”: the “listed as a hit” value in [8] is “yes”.
Consider Pre-mRNA-processing factor 17, O60508, for which the “listed as a hit” value in [9] is reported as “yes”.
As for “Peptidyl-prolyl cis-trans isomerase H, O43447”, the “listed as a hit” value in test [10] is “yes”.
Turning to “U2 small nuclear ribonucleoprotein B'', P08579”, the “listed as a hit” value in test [11] is “yes”.
